TDP1 cell noCPT: qHTS for Inhibitors of human tyrosyl-DNA phosphodiesterase 1 (TDP1): qHTS in cells in absence of CPT; Potency, µM (top dose mostly 46.2 µM), for inactives: at the top dose activity change, negative = growth inhibition, actives largely listed as inhibitors; actives 15% (n = 420,000); AID 686978, 2013; DT40 Tdp1-/- hTDP1 cells, no CPT, ATP luminescence, 48 h; further: nearly all actives have a fitted effect of over 55% in size
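Growth kinetics read by CellTiter-Glo luminescence after ≥48 hr at 37 °C. Cells: DT40 Tdp1-/- stably carrying human TDP1, 400 per well, compound exposure in the absence of CPT (DMSO vehicle).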
HT1080 IDH1KD tx: toxicity to HT-1080 IDH1 knockdown cells (counter line); HT-1080 IDH1 knockdown viability, ATP luminescence, 48 h; Potency, µM (titrated, usually from 46.1 µM), without a hit: top-dose activity, negative = toxicity, most hits filed as cytotoxic; actives 2% (n = 360,000);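 further: 0% = DMSO wells and -100% = cell-free medium wells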
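Viability of IDH1-knockdown HT-1080 fibrosarcoma cells was assessed by CellTiter-Glo after 48 h at 37 °C with titrated compound; concentration-effect curves were classified by fit quality and response size.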
DT40 TDP1 CPT: DT40-hTDP1 cell growth loss with CPT. AID 686979. Potency, µM (titrated, usually from 46.2 µM), inactives show at the highest dose activity change, negative = growth inhibition, most hits filed as inhibitors. chicken DT40 Tdp1-/-;hTDP1 cells + 20 nM CPT, ATP luminescence, 48 h. actives 12% (n = 420,000); further: nearly all actives have a fitted effect of over 55% in size
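Chicken DT40 Tdp1-/- cells stably complemented with human TDP1 were seeded at 400 cells/well in medium containing 20 nM camptothecin, exposed to pin-transferred compounds, and grown at 37 °C for at least 48 hr. Viability was read as ATP luminescence.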
HT1080-NT tox: kills 2HG-producing HT-1080-NT fibrosarcoma cells | HT-1080-NT fibrosarcoma viability, CellTiter-Glo ATP luminescence, 48 h | Potency, µM (highest dose often 46.1 µM), inactives show top-dose activity, negative = less viability, most hits filed as cytotoxic | actives 1.6% (n = 360,000) | AID 686970;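 further: NT is the 2HG producing partner of a matched IDH1 knockdown line; 0% = DMSO-treated cells and -100% = media-only wells without cells; nearly all actives have a fitted effect of over 55% in size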
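Read-out is CellTiter-Glo luminescence after 10 minutes at room temperature, following 48 hours' compound treatment of HT-1080-NT cells (750 cells/well, RPMI, 5% FBS, 37 degrees C).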
KB-3-1 cytotox: kills parental KB-3-1 adenocarcinoma cells | KB-3-1 viability, CellTiter-Glo ATP luminescence, 72 h | Potency, µM (doses to about 46.1 µM), usual class: cytotoxic | actives 1.4% (n = 400,000); further: nearly all actives have a fitted effect of over 60% in size
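KB-3-1 cells, DMEM (no phenol red) + 10% FBS; compound by pin transfer, 72 h, 37 °C. Readout: CellTiter-Glo luminescence after 10 min. Data normalized, curve-fitted.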
KB-V1 MDR tox: KB-V1 MDR subline cytotoxicity. KB-V1 MDR cells viability, CellTiter-Glo, 72 h. actives 3.4% (n = 400,000). AID 1347076. Potency, µM (top dose mostly 46.1 µM), usual class: cytotoxic; further: nearly all actives have a fitted effect of over 60% in size
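Following 72 h at 37 degrees C with compound, KB-V1 cell viability was read by CellTiter-Glo luminescence, medium being phenol-red-free DMEM plus 10% FBS; concentration-response parameters came from normalized, curve-fitted qHTS data.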
The depositor's hits bear a star; i = inactive; ? = inconclusive; · = no result shown. An excerpt weighted towards active compounds, which were near 19% of everything screened. The call rests on the fitted dose curve; in most records, active means well fitted curve in the direction sought with a large enough effect; inconclusive means small, poorly fitted or top-dose-only effect, or another doubt; inactive means no such curve, though single readings can be large; an effect the other way counts as inactive or inconclusive. Unless noted, on the % scale 0 is the no-effect control and ±100 the full control effect; potency means the concentration at half of the fitted maximal effect.

SMILES	TDP1 cell noCPT	HT1080 IDH1KD tx	DT40 TDP1 CPT	HT1080-NT tox	KB-3-1 cytotox	KB-V1 MDR tox
O=[N+]([O-])c1cc(-c2nc(-c3ccncc3)no2)ccc1Cl	?	-23%	10µM*	-23%	i	i
Cc1ccc(Cn2c(O)c(N=NC(=S)Nc3ccccc3F)c3ccccc32)cc1	5.8µM*	-8%	6.5µM*	-4%	i	?
O=C(NCCCO)c1cc2c(cn1)[nH]c1ccccc12	-15%	3%	-21%	6%	i	i
CCc1ccccc1NC(=O)CSc1nnc(CNC(=O)c2ccco2)n1C	10%	11%	12%	-4%	i	i
Cc1ccc(C2CC(c3ccccc3C)n3nc(N)nc3N2)cc1 (stereo unspecified)	2%	1%	-3%	5%	i	?
O=C(COC(=O)c1cccc(Br)c1)NCc1ccco1	-6%	4%	-11%	11%	i	?
O=[N+]([O-])c1ccc(S(=O)(=O)c2cccc(C(F)(F)F)c2)nc1	0.65µM*	7.3µM*	2.6µM*	10µM*	?	?
COc1cc(C(=O)N/N=C/c2cn(Cc3ccccc3)c3ccccc23)ccc1O	-21%	-5%	?	-6%	i	i
CCc1cccc2c(C(=O)C(F)(F)F)cn(CC(=O)N3CCOCC3)c12	10%	6%	-5%	12%	i	i
Cc1cccc(N2CCN(C(=O)C3CCN(S(=O)(=O)Cc4ccccc4)CC3)CC2)c1C	9.2µM*	·	7.3µM*	·	i	i
Cc1ccc(C(=O)C2Oc3ccccc3C3CC(c4ccc(C)cc4)=NN23)cc1 (stereo unspecified)	?	9%	?	8%	i	21µM*
Cc1ccc2c(c1)N(CCCC(=O)Nc1cccc(C(F)(F)F)c1)C(=O)CO2	16µM*	-13%	?	-17%	i	i
O=C(O)C1CSC2(c3ccc(Br)cc3)CCC(=O)N12 (stereo unspecified)	?	11%	20%	8%	i	i
CCOc1cc(C2NC(=O)N(C)C(C)=C2[N+](=O)[O-])ccc1OC(C)=O (stereo unspecified)	2%	-3%	-7%	10%	i	i
N#C/C(=C\c1ccc(N2CCOCC2)o1)c1ccccc1	?	4.5µM*	10µM*	?	i	?
O=C1c2ccccc2-c2cccc(C(=O)N3CCCCC3)c21	-9%	-5%	-6%	-12%	i	i
COc1cccc(Cn2c(=O)n(-c3ccccc3C)c(=O)c3c2c2cc(C)ccc2n3C)c1	13µM*	·	18µM*	·	?	i
COc1cc2nc(N(CCCN(C)C)C(=O)c3ccc(S(=O)(=O)N4CCc5ccccc5C4)cc3)sc2cc1OC	?	-2%	?	-1%	i	i
CC[C@]12c3[nH]c4cc(CCC(=O)N(C)C)ccc4c3CCN1C(=O)[C@@H](CC(=O)NCc1ccc(OC)c(OC)c1)C[C@@H]2C(=O)N1CCN(C(=O)c2ccco2)CC1	2%	3%	0%	6%	i	i
COc1ccc(Cl)cc1NC(=O)CN1CCCC1	-3%	-19%	1%	-19%	i	i
CCOC(=O)CC1CCCCN1C(=O)c1cc(COc2cccc3cnccc23)on1 (stereo unspecified)	3.7µM*	4.1µM*	1.6µM*	23µM*	i	?
COc1cccc(CNC(=O)CCCn2nc(C)c3c(C)n(-c4ccc(C)cc4)nc3c2=O)c1OC	?	-3%	10µM*	0%	i	i
COc1ccc(C(=O)C(OC(=O)c2ccc(C)c(NC(C)=O)c2)c2ccccc2)cc1 (stereo unspecified)	?	-7%	?	-13%	i	i
CCc1ccccc1NC(=O)c1oc(=O)c2ccccc2c1-c1ccccc1	?	·	?	·	i	?

High-throughput results deposited in PubChem BioAssay by National Center for Advancing Translational Sciences (NCATS).
